# From PubChem BioAssay (NCATS)
# Inconclusive results are not listed. A call without a number means that no potency is given here. Values without a mark were called inactive. The source made the active and inactive calls. The call rests on the fitted dose curve; in most records, active means well fitted cell-killing curve with a large enough effect; inconclusive means small, poorly fitted or top-dose-only effect, or effect the other way; inactive means flat fitted curve, though single readings scatter. Where a SMILES comes first, the peptide text is derived from it.
# Tested on: Tov112D
# Assay: Primary qHTS to identify gynecologic anti-cancer compounds using libraries of approved drugs and bioactive compounds (AID 1345084); further: nearly all actives have a fitted effect of over 55% in size
# Conditions: Gynecologic cancer cell panel viability, ATPlite luminescence, 48 h; series mostly up to 57.5 µM
# Outline: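 Cells, 1,000 per well, plated 16 h, then exposed 48 h at 37 C to compounds. Viability by ATPlite luminescence after 15 min at room temperature.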
SMILES,Potency,"activity change, negative = cytotoxicity"
C/C(=C\CC/C(C)=C/CC[C@]1(C)CCc2cc(O)cc(C)c2O1)CC/C=C(\C)C(=O)O,inactive,
C=C1CC23CC1CCC2C12OC(=O)C(C)(C(O)CC1O)C2C3C(=O)O (stereo not given),inactive,
C=C(C)[C@@H]1CC[C@]2(CO)CC[C@]3(C)[C@H](CC[C@@H]4[C@@]5(C)CC[C@H](O)C(C)(C)[C@@H]5CC[C@]43C)[C@@H]12,inactive,
COc1ccnc(CCc2nc3ncccc3[nH]2)c1,inactive,
Cc1c(NC(=O)N2CCOCC2)ccc2c1c1ccccc1n2C(C)C,inactive,
CC[C@@H](C)[C@H](N)C(=O)N1Cc2ccccc2C1,inactive,
CC1(O)CC(O)C2C(C(=O)O)=COC(OC3OC(CO)C(O)C(O)C3OC(=O)/C=C/c3ccc(O)cc3)C21 (stereo not given),inactive,
COc1cc(Cc2cnc(N)nc2N)c(C(C)C)cc1OC,inactive,
C=C1CCC2(C(=O)OC3OC(CO)C(O)C(O)C3O)CCC3(C)C(=CCC4C5(C)CCC(OC6OC(CO)C(OC7OC(C)C(O)C(O)C7O)C(OC7OCC(O)C(O)C7O)C6O)C(C)(C)C5CCC43C)C2C1 (stereo not given),,9.24% [at 11.6 µM]
CSCC[C@H](NC(=O)[C@H](CO)NC(=O)[C@H](CCC(=O)O)NC(C)=O)C(=O)N[C@H](C=O)CC(=O)O (Ac-ESMD-aldehyde),,6.37% [at 11.6 µM]
C=C(C(=O)OC)[C@]12O[C@@](C)(CC[C@@]3(O)/C(=C\C)C(=O)O[C@]3(C)C[C@@H]1OC(=O)C(CO)CN1CCCC1C(=O)O)CC2=O (stereo not given in full),inactive,
CC(=O)OCC(Cc1ccccc1)NC(=O)C(Cc1ccccc1)NC(=O)c1ccccc1 (stereo not given),inactive,
C/C=C/C=C/C=C/C(=O)N(C)C(C(=O)NC(C)C(=O)N1CCCC1C(N)=O)C(C)C (stereo not given),inactive,
COC(=O)C[C@@H]1C(C(=O)O)=CO[C@@H](O[C@@H]2O[C@H](CO)[C@@H](O)[C@H](O)[C@H]2O)/C1=C\COC(=O)/C=C/c1ccc(O)c(OC)c1,inactive,
O=C(C1OC1/C=C/c1ccc2c(c1)OCO2)N1CCCCC1 (stereo not given),inactive,
CC1(C)C(=O)CCC2(C)C1C(O)C=C1COC(=O)C12O (stereo not given),inactive,
COc1cc(CO)ccc1O[C@@H]1O[C@H](CO)[C@@H](O)[C@H](O)[C@H]1O,inactive,
C=C(C(=O)O)C1CC(OC(=O)CC(C)CC)C2(C)CCCC(=C)C2C1 (stereo not given),inactive,
Cc1cc(OCCN2CCOCC2)nn1-c1ccc2ccccc2c1,inactive,
CC(=O)O[C@@H]1C(=O)C(C)=C(CCC(C)CC(=O)O)[C@@]2(C)CCCC(C)(C)C12 (stereo not given in full),inactive,
